High-throughput results deposited in PubChem by Broad Institute.
An excerpt weighted towards active compounds, which were near 6.7% of everything screened.
C diff growth = C. difficile growth inhibition | 0.25% of 86,000 active | growth activity, negative = inhibition, % at 16 µg/mL (by protocol) | Clostridium difficile clinical isolate growth, OD600, 24 h; hits give low values | AID 1259249;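 active means mean growth activity at or below -80% and every replicate also at or below -80%; inconclusive means mean at or below -80% but some replicate above -80%; inactive means mean growth activity above -80%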
T cruzi growth-1 = T. cruzi proliferation inhibition. T. cruzi beta-gal in NIH3T3, GalScreen luminescence, 90 h. inhibition, % at 8.34 µM. 5.9% of 77,000 active;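 active means mean inhibition above about 93%, with at least 55% of replicates each passing it, limit read from the data, passing the limit was not always enough; inconclusive means only one of those two conditions holds; inactive means neither condition holds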
Pf Dd2 growth = blocks growth of Plasmodium falciparum Dd2 parasites; P. falciparum Dd2 growth, SYBR Green, 72 h; hits give low values; AID 1159554; 2.3% of 94,000 active; activity change, % at 10 µM; in the data active means activity change below about -80%; inconclusive means no clear call, values can overlap the other calls
T cruzi growth-2 = inhibitors of T. cruzi proliferation; shares compounds with T cruzi growth-1; T. cruzi beta-gal in NIH3T3, GalScreen luminescence, 90 h; inhibition, % at 8.35 µM; 72% of 5,600 active; AID 651739;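 active means mean replicate inhibition above about 95% and at least 55% of replicates individually reaching it, limit read from the data; inconclusive means only one of the two criteria is met; inactive means neither criterion is met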
T cruzi growth-3 = Trypanosoma cruzi proliferation inhibition; shares compounds with T cruzi growth-1; T. cruzi beta-gal in NIH3T3, GalScreen luminescence, 90 h; inhibition, % at 2.09 µM; 21% of 5,600 active;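 active means mean inhibition above about 95%, with at least 55% of replicates also reaching it, limit read from the data; inconclusive means meets just one of the two conditions; inactive means meets neither condition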
3T3 cytotox = NIH/3T3 (mouse) viability loss; shares compounds with T cruzi growth-1; NIH/3T3 viability, CellTiter-Glo ATP luminescence, 90 h; cytotoxicity (signal decrease), % at 8.35 µM; 14% of 5,600 active;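 active means mean signal decrease across replicates above about 35% based on untreated-well scatter, with enough replicates individually passing, limit read from the data; inconclusive means no rule stated though some were filed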
3T3 cytotox 2 = kills mouse NIH/3T3 fibroblasts; NIH/3T3 viability, CellTiter-Glo ATP luminescence, 90 h; AID 651744; shares compounds with T cruzi growth-1; inhibition, % at 24.9 µM; 56% of 5,600 active;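 active means mean loss of cell viability signal at or above a set limit, and enough replicates individually reaching it; inconclusive means meets only the mean limit or only the replicate share; inactive means meets neither condition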
Of the large screens only hits and unclear results are named; the others gave an inactive call (follow-up assays come after a bar, where shown).

CCCN1[C@H](C(=O)OC)[C@@H](CO)[C@@H]2Cn3c(ccc(-c4ccccc4OC)c3=O)[C@@H]21	none
C[C@@H]1CCCCO[C@@H](CN(C)C(=O)Nc2ccc(C(F)(F)F)cc2)[C@H](C)CN([C@@H](C)CO)C(=O)c2cc(NC(=O)Nc3ccc(F)cc3)ccc2O1	T cruzi growth-1 106 | T cruzi growth-2 101 | T cruzi growth-3 103 | 3T3 cytotox inactive | 3T3 cytotox 2 inactive
O=C(c1ccc(F)cc1)N1CCCCN2[C@H](CO)[C@H](c3ccc(-c4ccc(F)cc4)cc3)[C@@H]2C1	T cruzi growth-1 105 | T cruzi growth-2 108 | T cruzi growth-3 inactive | 3T3 cytotox inactive | 3T3 cytotox 2 73
Cc1noc(C)c1S(=O)(=O)Nc1ccc2c(c1)C(=O)N([C@H](C)CO)C[C@@H](C)[C@H](CN(C)C(=O)Nc1cccc3ccccc13)O2	none
O=C(C[C@H]1CC[C@@H]2[C@H](COC[C@@H](O)CN2S(=O)(=O)c2cccc(Cl)c2)O1)Nc1ccccc1	none
C[C@H](CO)N1C[C@H](C)[C@H](CN(C)Cc2ccc(C(=O)O)cc2)Oc2ccc(NC(=O)Cc3ccccc3)cc2CC1=O	none
COc1ccc(-c2ccc(C3[C@H]4CNC[C@@H]3N4Cc3cncnc3)cc2)cc1 (some centres not stated)	none (no result: T cruzi growth-1)
CN(C)C(=O)[C@H]1[C@H](CO)[C@H]2Cn3c(cccc3=O)[C@@H]1N2C(=O)c1ccc(F)cc1	T cruzi growth-1 185 (no result: Pf Dd2 growth) | T cruzi growth-2 inactive | T cruzi growth-3 inactive | 3T3 cytotox inactive | 3T3 cytotox 2 inactive
CCCNC(=O)C[C@H]1CC[C@@H]2[C@H](COC[C@H](O)CN2Cc2cccc(F)c2)O1	none
N#C[C@@H]1[C@@H](c2ccccc2)[C@H](CO)N1S(=O)(=O)c1ccc(F)cc1	none
C[C@H](CO)N1C[C@H](C)[C@H](CN(C)C(=O)Nc2ccc3c(c2)OCO3)OCCCC[C@H](C)Oc2ccc(NS(=O)(=O)c3ccc(Cl)cc3)cc2C1=O	T cruzi growth-1 97 | T cruzi growth-2 113 | T cruzi growth-3 inactive | 3T3 cytotox inactive | 3T3 cytotox 2 inactive
C[C@@H]1CCCCO[C@@H](CN(C)CC2CCCCC2)[C@H](C)CN([C@@H](C)CO)C(=O)c2cc(NC(=O)Nc3ccc(C(F)(F)F)cc3)ccc2O1	T cruzi growth-1 inconclusive | T cruzi growth-2 inactive | T cruzi growth-3 108.4 | 3T3 cytotox 116.6 | 3T3 cytotox 2 104.0
C[C@H](CO)N1C[C@H](C)[C@@H](CN(C)Cc2ccc(C(=O)Nc3ccccc3N)cc2)Oc2c(cccc2N(C)C)C1=O	T cruzi growth-1 inconclusive | T cruzi growth-2 102 | T cruzi growth-3 inactive | 3T3 cytotox inactive | 3T3 cytotox 2 33
C[C@H]1CN([C@@H](C)CO)C(=O)Cc2cc(NC(=O)Nc3ccc(C(F)(F)F)cc3)ccc2O[C@@H]1CN(C)S(=O)(=O)c1cccs1	none
O=C(C1CCOCC1)N1CC[C@@H]2[C@H](CO)Nc3ccc(-c4ccc(F)cc4)cc3[C@@H]21	T cruzi growth-1 inconclusive | T cruzi growth-2 110 | T cruzi growth-3 inactive | 3T3 cytotox inactive | 3T3 cytotox 2 inactive
CCC(=O)N1CC[C@H]2[C@@H]1c1cc(-c3ccc(F)cc3)ccc1N(C)[C@H]2CO	T cruzi growth-1 inconclusive | T cruzi growth-2 108 | T cruzi growth-3 inactive | 3T3 cytotox inactive | 3T3 cytotox 2 inactive
O=C(c1cccnc1)N1CC(=O)N2[C@@H](CO)[C@H](c3ccc(-c4cccnc4)cc3)[C@@H]2C1	none (no result: T cruzi growth-1)
CC(C)CC#Cc1ccc2c(c1)O[C@@H](CN(C)Cc1ccccc1F)[C@H](C)CN([C@H](C)CO)S2(=O)=O	T cruzi growth-1 inconclusive (no result: C diff growth) | T cruzi growth-2 inactive | T cruzi growth-3 105 | 3T3 cytotox 101 | 3T3 cytotox 2 104
